“And” between values parts separate entries of the source, which are not always exact repeats. Identical values can stand only once. Inconclusive results are not listed. More than one record can exist for a structure, and the calls need not agree. The source made the active and inactive calls. Unless noted, calls follow the shape of the full dose curve.
Tests used:
[1] = Primary qHTS for inhibitors of SARS-S pseudo-typed particle cell entry (AID 1479145); also: nearly all actives have a fitted effect of over 45% in size; also: potency is read from the fitted curve at half-maximal effect; as to activity change, negative = inhibition: series mostly up to about 57 µM; % is scaled to controls: 0 for no effect and ±100 for the full control effect
[2] = Primary qHTS for Huh7 cytotoxicity: counterscreen for inhibitors of MERS-S pseudotyped particle cell entry (AID 1479147)
[3] = Primary qHTS for inhibitors of MERS-S pseudo-typed particle cell entry (AID 1479149); also: nearly all actives have a fitted effect of over 60% in size; also: potency is read from the fitted curve at half-maximal effect; as to activity change, negative = inhibition: series mostly up to about 57 µM; % is scaled to controls: 0 for no effect and ±100 for the full control effect
[4] = Primary qHTS for Vero E6 cytotoxicity: counterscreen for inhibitors of SARS-S pseudo-typed particle cell entry (AID 1479150)
[5] = Confirmatory qHTS for VERO E6 Cytotoxicity Assay: Counterscreen for SARS-CoV-2 CPE Assay (AID 1508605); also: nearly all actives have a fitted effect of over 60% in size; also: potency is read from the fitted curve at half-maximal effect
[6] = Primary qHTS for inhibitors of La Crosse Virus (LACV) - induced cell death in SH-SY5Y cells (AID 1508616; active = well fitted curve in the direction sought with a large enough effect; an effect the other way counts as inactive or inconclusive;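 also: top concentration of the series differs between compounds; 0% = infected DMSO wells and 100% = uninfected DMSO wells; higher means more rescue of cells from virus-induced death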)
Procedure, shortened: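 Screening measures cell viability in LACV-infected SH-SY5Y cultures. Compound was added before virus (0.01 MOI), and ATP was detected by luminescence 6 days later.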

[7] = target: Calcium and integrin-binding protein 1 (Homo sapiens) (UniProt Q99828); assay: Validation qHTS for Identification of Calcium Integrin Binding protein 1 (CIB1) Competitor (AID 1508618; active = well fitted curve in the direction sought with a large enough effect; an effect the other way counts as inactive or inconclusive; also: % is scaled to controls: 0 for no effect and ±100 for the full control effect)
Sequence of Calcium and integrin-binding protein 1 (Homo sapiens) (Q99828 whole entry, looked up): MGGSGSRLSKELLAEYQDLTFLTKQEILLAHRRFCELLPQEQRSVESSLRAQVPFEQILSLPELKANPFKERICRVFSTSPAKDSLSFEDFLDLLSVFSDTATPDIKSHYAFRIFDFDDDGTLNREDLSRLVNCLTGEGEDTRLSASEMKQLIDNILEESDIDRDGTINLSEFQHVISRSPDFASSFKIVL
Procedure, shortened: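 CIB1-GST (1 uM final) in 5 mM HEPES pH 7.4, 125 mM NaCl, 5 mM CaCl2, 0.01% Tween20 was preincubated 15 min at room temperature with compound (up to 114 uM), then FITC-alphaIIb peptide (100 nM) added for 15 min; fluorescence polarization read.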

[8] = target: Calcium and integrin-binding protein 1 (Homo sapiens) (UniProt Q99828); assay: Primary qHTS for Identification of Calcium Integrin Binding Protein 1 (CIB1) Competitor (AID 1508620; active = well fitted curve in the direction sought with a large enough effect; an effect the other way counts as inactive or inconclusive;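 also: GST tagged CIB1 binding a fluorescein labelled alphaIIb integrin peptide tracer; top concentration of the series differs between compounds; % is scaled to controls: 0 for no effect and ±100 for the full control effect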)
Procedure, shortened: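 CIB1-GST (1 uM final) and compound incubated 15 min at room temperature before adding FITC-alphaIIb peptide tracer (100 nM final). Competition for binding read by fluorescence polarization (ex 480, em 540) after another 15 min at room temperature.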

[9] = Confirmatory qHTS for activators (rescue) of SARS-CoV-2 Cytopathic Effect (CPE) (AID 1508606); also: potency is read from the fitted curve at half-maximal effect; nearly all actives have a fitted effect of over 70% in size

Cc1ccc(-c2cc(C(F)(F)F)nn2-c2ccc(S(N)(=O)=O)cc2)cc1
inactive: Potency [1] | Potency [2] | Potency [3] | Potency [4] | Potency [5]

Nc1ccncc1
inactive: Potency [1] | Potency [2] | Potency [3] | Potency [4] | Potency [6] | Potency [7] | Potency [8]

Clc1ccc2c(c1)C(N1CCNCC1)=Nc1ccccc1O2
inactive: Potency [1] | Potency [2] | Potency [3] | Potency [4] | Potency [5]

CC(=O)Nc1cc([As](=O)(O)O)ccc1O
inactive: Potency [1] | Potency [2] | Potency [3] | Potency [4] | Potency [6] | Potency [8]

c1cnc2cc3c(cc2n1)C1CNCC3C1
inactive: Potency [1] | Potency [2] | Potency [3] | Potency [4]

Oc1ccc(Cl)cc1Cc1ccccc1
inactive: Potency [1] | Potency [2] | Potency [3] | Potency [4] | Potency [6] | Potency [8]

O=c1[nH]cc(F)c(=O)[nH]1
inactive: Potency [1] | Potency [2] | Potency [4]
active: Potency [3] 8.91 µM

CCCc1nc2c(C)cc(-c3nc4ccccc4n3C)cc2n1Cc1ccc(-c2ccccc2C(=O)O)cc1
inactive: Potency [1] | Potency [2] | Potency [3] | Potency [4]

COc1cc(Cc2cnc(N)nc2N)cc(OC)c1OC
inactive: Potency [1] | Potency [2] | Potency [3] | Potency [4]

CN(C)/N=N/c1nc[nH]c1C(N)=O
inactive: Potency [1] | Potency [2] | Potency [3] | Potency [4]

CCOC(=O)Nc1ccc2c(c1)N(C(=O)CCN1CCOCC1)c1ccccc1S2
inactive: Potency [1] | Potency [2] | Potency [3] | Potency [4]

CC[N+](C)(C)c1cccc(O)c1
inactive: Potency [1] | Potency [2] | Potency [3] | Potency [4]

CC(C)(C)NC(=O)[C@H]1CC[C@H]2[C@@H]3CC[C@H]4NC(=O)C=C[C@]4(C)[C@H]3CC[C@]12C
inactive: Potency [1] | Potency [2] | Potency [3] | Potency [4]

Cc1c(O)cccc1C(=O)N[C@@H](CSc1ccccc1)[C@H](O)CN1C[C@H]2CCCC[C@H]2C[C@H]1C(=O)NC(C)(C)C
active: Potency [5] 12.6 µM | Potency [9] 3.16 µM
inactive: Potency [1] | Potency [2] | Potency [3] | Potency [4]

C=CCN1CC[C@]23c4c5ccc(O)c4O[C@H]2C(=O)CC[C@@]3(O)[C@H]1C5
inactive: Potency [1] | Potency [2] | Potency [3] | Potency [4] | Potency [6] | Potency [8]

Cn1cc[nH]c1=S
inactive: Potency [1] | Potency [2] | Potency [3] | Potency [4]

Cc1cccc(C)c1OCC(C)N (stereo unspecified)
inactive: Potency [1] | Potency [2] | Potency [3] | Potency [4]

CC1=C(C(=O)O)N2C(=O)[C@@H](NC(=O)[C@H](N)c3ccc(O)cc3)[C@H]2SC1
inactive: Potency [1] | Potency [2] | Potency [3] | Potency [4]

NCC(CC(=O)O)c1ccc(Cl)cc1 (stereo unspecified)
inactive: activity change, negative = inhibition [1] -11.8% [at 0.573 µM] | outcome [2] inactive [at 0.573 µM] | outcome [3] inactive [at 0.573 µM] | outcome [4] inactive [at 0.573 µM] | Potency [6] | Potency [7] | activity change, negative = inhibition [8] 5.6% [at 1.07 µM]

Nc1cc(-c2ccncc2)c[nH]c1=O
inactive: Potency [1] | Potency [2] | Potency [3] | Potency [4]

Cc1ncc(CNC(=O)N(CCCl)N=O)c(N)n1
inactive: Potency [1] | Potency [2] | Potency [3] | Potency [4] | Potency [6] | Potency [7] | Potency [8]

CCOC(=O)c1ncn2c1CN(C)C(=O)c1cc(F)ccc1-2
inactive: Potency [1] | Potency [2] | Potency [3] | Potency [4]

CC1(C)S[C@@H]2[C@H](NC(=O)C(C(=O)O)c3ccccc3)C(=O)N2[C@H]1C(=O)O (stereo partly specified)
inactive: Potency [1] | Potency [2] | Potency [3] | Potency [4]

NNCCc1ccccc1
inactive: Potency [1] | Potency [2] | Potency [3] | Potency [4]

C[n+]1ccccc1/C=N/O
inactive: Potency [1] | Potency [2] | Potency [3] | Potency [4]

NCC(O)c1ccc(O)cc1 (stereo unspecified)
inactive: Potency [1] | Potency [2] | Potency [3] | Potency [4] | Potency [6] | Potency [7] | Potency [8]

Oc1cccc2cccnc12
inactive and 3.55 µM (active): Potency [3]
inactive: Potency [1] | Potency [2] | Potency [4] | Potency [6] | Potency [8]

OCCOc1ccccc1
inactive: Potency [1] | Potency [2] | Potency [3] | Potency [4] | Potency [6] | Potency [8]

COc1ccccc1Oc1c(NS(=O)(=O)c2ccc(C(C)(C)C)cc2)nc(-c2ncccn2)nc1OCCO
inactive: Potency [1] | Potency [2] | Potency [4]

COC(=O)[C@H]1[C@H]2C[C@@H]3c4[nH]c5cc(OC)ccc5c4CCN3C[C@H]2C[C@@H](OC(=O)c2cc(OC)c(OC)c(OC)c2)[C@@H]1OC
active: Potency [9] 10 µM
inactive: Potency [1] | Potency [2] | Potency [4] | Potency [5]

CCCC(CCC)C(=O)O
inactive: Potency [1] | Potency [2] | Potency [4]

CCN(CC)CCCC(C)Nc1ccnc2cc(Cl)ccc12 (stereo unspecified)
inactive: Potency [1] | Potency [2] | Potency [4]

CCCN1C[C@H](CSC)C[C@@H]2c3cccc4[nH]cc(c34)C[C@H]21
inactive: Potency [1] | Potency [2] | Potency [4]

Cc1ccc(NC(=O)c2ccc(CN3CCN(C)CC3)cc2)cc1Nc1nccc(-c2cccnc2)n1
active: Potency [1] 12.6 µM | Potency [9] 8.91 µM
inactive: Potency [2] | Potency [4] | Potency [5]

CCC(C(N)=O)N1CCCC1=O (stereo unspecified)
inactive: Potency [1] | Potency [2] | Potency [3] | Potency [4] | Potency [6] | Potency [8]

— PubChem BioAssay (NCATS)
